Screening results: PubChem, The Scripps Research Institute Molecular Screening Center
Hits are enriched below; roughly 3.5% of the tested compounds scored in any of these assays.
TEAD-YAP inh: TEAD-YAP interaction inhibition. HEK-TIYL cells, TEAD-Gal4/YAP UAS-luciferase luminescence. inhibition, % at 9.12 µM. actives 1.4% (n = 640,000); in the data active means inhibition above about 32%
MITF primary: inhibitors of human MITF | O75030 | AlphaScreen MITF homodimerization, bead proximity signal | inhibition, % at 2.6 µM | actives 0.91% (n = 650,000) | AID 1259374; in the data active means inhibition above about 50%
GPR151 ag: human GPR151 activation; activation, % at 11.2 µM; AID 1508602; actives 1% (n = 650,000); PathHunter beta-arrestin GPR151 cells, luminescence; in the data active means activation above about 4.9%
Target sequence (Q8TDV0 whole entry, looked up): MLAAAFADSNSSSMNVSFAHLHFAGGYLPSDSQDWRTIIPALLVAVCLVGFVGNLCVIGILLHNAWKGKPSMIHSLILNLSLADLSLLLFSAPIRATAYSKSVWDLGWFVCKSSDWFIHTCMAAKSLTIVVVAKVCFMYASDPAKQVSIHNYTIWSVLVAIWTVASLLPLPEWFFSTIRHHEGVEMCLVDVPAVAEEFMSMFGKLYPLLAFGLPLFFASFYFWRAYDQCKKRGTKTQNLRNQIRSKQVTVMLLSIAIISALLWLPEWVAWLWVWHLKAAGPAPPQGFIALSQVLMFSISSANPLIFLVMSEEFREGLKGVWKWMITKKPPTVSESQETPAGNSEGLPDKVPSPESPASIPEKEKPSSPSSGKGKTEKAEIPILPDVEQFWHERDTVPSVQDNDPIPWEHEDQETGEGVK
FBW7 activator: activators of human E3 ligase FBW7; Q969H0; AlphaScreen FBW7–phospho-cyclin E peptide binding, activator screen; normalized activity (activation), % at 26.1 µM; actives 0.13% (n = 650,000); in the data active means normalized activity above about 1.9%;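 further: purified mutant Fbw7 with reduced substrate affinity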
Large screens that a line does not name were inactive.

OC1CCN(c2cc(-c3ccccc3)nc(-c3cccnc3)n2)CC1	none
CCCS(=O)(=O)c1c(S(=O)(=O)CCC)c2ccc(C(C)=O)cn2c1C(=O)c1ccc(C)cc1	none
Cc1cc(Nc2ccc(Cl)cc2)nc(-n2nc(C)cc2C)n1	TEAD-YAP inh 47
COc1ccccc1Nc1ncc(C(=O)NCCC(C)C)c2ccccc12	none
COc1ccccc1-c1nnc(Nc2nc3c(OC)cccc3s2)o1	TEAD-YAP inh 53
COc1ccccc1-n1c(SCC(=O)NCc2cccs2)nnc1-c1cccnc1	FBW7 activator 3.3
O=C(c1ccco1)N1CCN(c2nccn3c(-c4ccccc4CO)cnc23)CC1	none
COc1ccc(C2C(C#N)=C(NC(=O)c3ccccc3OC)Oc3c2ccc2ccccc32)cc1OC (configuration not stated)	none
Cn1nccc1Nc1ccc(-n2cc(CC(=O)NCc3cccc(C(F)(F)F)c3)c3ccccc32)nn1	none
Cc1nn(Cc2ccccc2)c(=O)c2ccccc12	none
Cc1ccc(NC(=O)NC23CC4CC(CC(C4)C2)C3)cc1NC(=O)NC12CC3CC(CC(C3)C1)C2	none
CCCCC[C@H](O)/C=C/[C@H]1C=CC(=O)[C@@H]1C/C=C\CCCC(=O)O	none (no result: TEAD-YAP inh, FBW7 activator)
CCNc1ccc(C(=O)NN)cc1[N+](=O)[O-]	TEAD-YAP inh 35
CCc1cc2c(cc3c(=O)n(CCCC(=O)O)ncn32)s1	TEAD-YAP inh 35
CCOc1cc(N2CCOCC2)c(OCC)cc1NC(=O)CN1CCCC1	MITF primary 83
O=C(N/N=C/c1ccc(Br)cc1)C1CC(=O)N(c2ccc(F)cc2)C1 (configuration not stated)	none
CCOC(=O)NC(c1ccccc1)C(C(=O)OCC)C(=O)OCC (configuration not stated)	FBW7 activator 2.3
CC1=CC(C)(C)N2C(=O)C(=O)c3cc(O)cc1c32	TEAD-YAP inh 54.2
CCC(=O)N(CCCO)Cc1cc2ccc(C)cc2[nH]c1=O	TEAD-YAP inh 36.0
O=C(O)c1cccc(NC(=O)c2cc3ccccc3o2)c1	TEAD-YAP inh 39
O=C1CN(Cc2ccccc2)c2ccccc2N1	TEAD-YAP inh 95.6
O=C(C(=O)N1CCN(C(=O)c2ccco2)CC1)c1c(-c2ccccc2)cc2ccccn12	TEAD-YAP inh 42
O=C(Nc1cccc([N+](=O)[O-])c1)c1cc(N2C(=O)c3ccccc3C2=O)ccc1Cl	none
COc1ccc(NC(=O)Cc2ccccc2[N+](=O)[O-])cc1Cl	none
CCN(CC)CCCNC(=O)c1[nH]c(C)c(C(C)=O)c1C	none
CCOC(=O)c1ccc(NC(c2ccc(O)cc2O)P(=O)(OCC)OCC)cc1 (configuration not stated)	MITF primary 52.1
CCOC(=O)C1=CN(Cc2ccc(OC)c(OC)c2)C=C(C(=O)OCC)C1c1ccc(Br)cc1	none
Nc1cccc(-c2nc(NCCN3CCOCC3)c3ncn(-c4ccsc4)c3n2)c1	TEAD-YAP inh 53
COc1cc(C(=O)/C(=C/c2ccc(C)cc2)c2nc3ccccc3o2)cc(OC)c1OC	none
O=C(Nc1sc2c(c1C(=O)O)CCCC2)c1ccccc1F	TEAD-YAP inh 52
Cc1ccc(C)c(S(=O)(=O)Nc2ccc3scnc3c2)c1	TEAD-YAP inh 39
N#Cc1ccc(Nc2ncc(Cl)c(Nc3ccccc3C(N)=O)n2)cc1	none
O=C(Nc1ccc2ncsc2c1)c1ccc2c(c1)OCCO2	TEAD-YAP inh 86
Nc1ncc(Cc2ccccc2)s1	none
N#Cc1c(NC(=O)CSc2ncn[nH]2)sc2c1CCCC2	TEAD-YAP inh 49
N#Cc1cc2c(N)c(C(=O)Nc3ccccc3)sc2nc1N	none
O=C(Nc1ccc(-c2ccc3nnc(-c4ccncc4)n3n2)cc1)c1ccc(Cl)cc1	none
Cc1[nH]ncc1-c1ccc(NC(=O)C2COc3c(F)cccc3C2)c(OCCN(C)C)c1 (configuration not stated)	none
Cc1ccc(N2C(=O)CC(Sc3nc(C)cc(C)n3)C2=O)cc1 (configuration not stated)	none
CC(C)(C)c1ccc(-c2nc3ccccc3c(=O)n2NC(=O)c2cccnc2)cc1	TEAD-YAP inh 83
CC1=NN2C(=N)/C(=C\c3ccc(SCc4ccco4)o3)C(=O)N=C2S1	none
COc1ccc(C2/C(=C(\O)c3ccc(C)cc3)C(=O)C(=O)N2c2nc3ccccc3s2)c(OC)c1 (configuration not stated)	TEAD-YAP inh 41
Cc1cc(C)c(OCCOCCNC(C)C)c(C)c1	none
Cc1sc2ccccc2[n+]1CCO	none
COc1ccc(C(=O)Nc2ccncc2)cc1[N+](=O)[O-]	none
COc1ccc(C(=O)Nn2c(SCC(=O)N3CCN(c4ccccc4)CC3)nc3ccccc3c2=O)cc1	TEAD-YAP inh 77
Cc1ccc(SCC(=O)NNC(=O)CCC(=O)c2cccs2)cc1	none
CC1(Cc2cccc(C#N)c2)C(=O)Nc2ccc(F)cc21 (configuration not stated)	none
